# Experimental data published in PubChem BioAssay (NCATS).
# Values joined by “and” are separate entries in the source; they are usually repeats but may differ in a detail not shown here. Identical values can stand only once. A number with no mark means an inactive call. Results filed as inconclusive are left out. Active and inactive are the calls of the source. Unless noted, calls come from the whole dose curve; as a rule, active = well fitted curve in either direction with a large enough effect (not every such curve was filed as active); inconclusive = small, poorly fitted or top-dose-only effect, or another doubt; inactive = flat fitted curve, though single readings scatter.
# Legend:
# [1] = AP1 Signaling Pathway (AID 357); settings: ME-180 AP-1-bla reporter, EGF-induced, beta-lactamase ratio, 5 h;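 note: ME-180 reporter cells stimulated with EGF at its EC50 level; % is set by controls: 0 for no effect and ±100 for the full control effect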
# Summary of the method: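 Beta-lactamase reporter under AP-1 response element, ME-180 background. Stimulus: EC50 EGF. Compound exposure 5 h, 37 °C. Detection: CCF4, 2.5 h RT, 460/530 nm. Values: AC50 from titration.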
# [2] = NFAT Signaling Pathway (AID 444); settings: Jurkat NFAT-bla M1, carbachol, beta-lactamase ratio, 5 h;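 note: carbachol stimulus at about its EC50 of 1 µM final; % is set by controls: 0 for no effect and ±100 for the full control effect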
# Summary of the method: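 Jurkat cells with NFAT-driven β-lactamase reporter and co-expressed M1 receptor, stimulated with carbachol (final 1 uM, ~EC50), compound titration, 5 h at 37 °C. CCF4 loaded 1 h at RT; 460/530 nm ratio gave %activity and AC50.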
# [3] = Stat Signaling Pathway (AID 446); settings: ME-180 (cervical carcinoma) SIE beta-lactamase reporter, IL-6 stimulated, 5 h; series mostly up to 17.2 µM;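 note: ME-180 cervical cancer cells given 40 pM IL-6 alongside compound; SIE-controlled beta-lactamase reporter measured as 460/530 nm FRET emission ratio; % is set by controls: 0 for no effect and ±100 for the full control effect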
# Summary of the method: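 Normalization used AC90 stimulation (300 pM IL-6) and AC90 inhibition (125 nM pan-JAK inhibitor at 40 pM IL-6). The underlying signal is SIE-driven beta-lactamase in ME-180 cells after 5 h IL-6 exposure with compound.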
# [4] = molecular target: Glucocorticoid receptor (Homo sapiens) (UniProt P04150); experiment: GR-GFP Redistribution (AID 450;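 active = compounds whose dose series gives a full or clear partial fitted curve of increased nuclear translocation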; note: potency is the fitted concentration of half-maximal effect); settings: U2OS GR-GFP nuclear translocation, laser cytometry, 2 h
# Chain of Glucocorticoid receptor (Homo sapiens) (P04150 whole entry, looked up, the tested form may be a part): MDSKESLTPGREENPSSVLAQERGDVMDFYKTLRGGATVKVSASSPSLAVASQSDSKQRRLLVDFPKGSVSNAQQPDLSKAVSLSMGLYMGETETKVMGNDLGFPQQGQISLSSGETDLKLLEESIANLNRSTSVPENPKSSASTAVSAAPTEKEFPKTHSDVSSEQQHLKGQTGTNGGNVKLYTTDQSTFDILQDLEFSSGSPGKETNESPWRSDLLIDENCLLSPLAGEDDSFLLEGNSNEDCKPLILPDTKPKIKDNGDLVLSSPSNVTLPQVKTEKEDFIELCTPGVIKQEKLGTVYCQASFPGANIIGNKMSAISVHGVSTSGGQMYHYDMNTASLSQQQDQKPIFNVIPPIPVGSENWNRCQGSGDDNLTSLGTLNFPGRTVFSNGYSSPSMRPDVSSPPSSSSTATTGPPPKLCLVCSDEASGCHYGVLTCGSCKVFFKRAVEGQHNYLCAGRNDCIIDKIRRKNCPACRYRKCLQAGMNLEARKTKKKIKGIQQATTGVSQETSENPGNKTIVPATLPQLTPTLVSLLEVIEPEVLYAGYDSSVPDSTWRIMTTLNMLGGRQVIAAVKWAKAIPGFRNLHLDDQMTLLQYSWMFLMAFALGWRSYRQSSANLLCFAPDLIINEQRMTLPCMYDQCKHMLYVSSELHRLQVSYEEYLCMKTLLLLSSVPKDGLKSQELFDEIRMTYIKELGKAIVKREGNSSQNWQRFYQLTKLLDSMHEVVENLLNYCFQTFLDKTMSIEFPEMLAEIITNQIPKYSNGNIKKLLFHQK
# [5] = molecular target: Glucocorticoid receptor (Homo sapiens) (UniProt P04150); experiment: GR-EFC Redistribution (AID 451; calls by dose curve; note: potency is the fitted concentration of half-maximal effect); settings: CHO-K1 GR-EFC translocation, beta-gal luminescence, 2 h
# Summary of the method: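 CHO-K1 cells expressing nuclear EA and GR-ED fragments of b-gal; compounds titrated up to 46 uM final, 2 h at 37 C. GR nuclear translocation read as complemented b-gal luminescence after 1 h RT detection.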
# [6] = molecular target: Mitogen-activated protein kinase 10 (Mus musculus) (UniProt Q61831); experiment: JNK3 AlphaScreen Assay (AID 530); settings: JNK3 lysate, c-Jun phosphorylation; series mostly up to 57.1 µM;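 note: kinase came from lysate of stimulated human HepG2 cells; signal reports phosphorylation of biotinylated GST-cJun 1-79 at Ser73 with 10 µM ATP; % is set by controls: 0 for no effect and ±100 for the full control effect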
# Summary of the method: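 Activity was read by AlphaScreen after JNK3-containing HepG2 lysate (cytokine pre-activated) phosphorylated biotinylated GST-cJun with 10 uM ATP at room temperature. Phospho-Ser73 cJun antibody with Protein-A acceptor beads provided detection.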
# [7] = Cell Viability - BJ (AID 421; calls by dose curve;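 note: potency is the fitted concentration of half-maximal effect; cells exposed to compound for 40 hours at 37 °C before readout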); settings: BJ fibroblast viability, qHTS
# Summary of the method: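 Normal human BJ foreskin fibroblasts, 1500/well in complete medium, treated 40 hr at 37 °C. Cellular ATP by CellTiter-Glo luminescence; normalized to DMSO and 100 uM tamoxifen, AC50 from Hill fit.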
# [8] = Cell Viability - Jurkat (AID 426;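 active = dose-dependent loss of cell ATP signal giving a full or clear fitted curve, ranked by lower potency value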; note: potency is the fitted concentration of half-maximal effect); settings: qHTS
# Summary of the method: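 Cells of the human T-cell leukemia line Jurkat (E6-1) are seeded at 5000 per well, treated with compound across a concentration range for 40 hours at 37 °C, then lysed with CellTiter-Glo; luminescence reports ATP.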
# [9] = Cell Viability - Hek293 (AID 427;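 active = compounds whose dose-response curve shows a full or clear partial loss of cell viability, called from curve shape rather than a numeric limit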;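 note: potency is the fitted concentration of half-maximal effect; cells exposed to compound for 40 hours at 37 °C before reading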); settings: qHTS
# Summary of the method: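 HEK293 cells in complete medium were exposed to compound for 40 hr at 37 °C, then cellular ATP was read by CellTiter-Glo luminescence. Data were normalized to DMSO (basal) and 100 uM tamoxifen (100% inhibition), and AC50 came from Hill fits.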
# [10] = Cell Viability - HepG2 (AID 433; calls by dose curve;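 note: potency is the fitted concentration of half-maximal effect; potency for ATP loss meaning cytotoxicity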); settings: qHTS
# Summary of the method: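 Cytotoxicity is scored as loss of intracellular ATP in HepG2 cells exposed to compounds for 40 h. Concentration-response curves, normalized to DMSO and 100 uM tamoxifen, give AC50 values.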
# [11] = Cell Viability - MRC5 (AID 434; calls by dose curve;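 note: potency is the fitted concentration of half-maximal effect; potency reflects cytotoxicity seen as loss of intracellular ATP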); settings: MRC5 lung fibroblast viability, qHTS
# Summary of the method: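 ATP luminescence read-out (CellTiter-Glo, 20 min RT) after 40 hr, 37 °C compound exposure of 1500 MRC5 cells/well. Data normalized to DMSO (basal) and 100 uM tamoxifen (100% inhibition); AC50 from standard Hill equation.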
# [12] = Cell Viability - SK-N-SH (AID 435; calls by dose curve;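 note: potency is the fitted concentration of half-maximal effect; compound exposure lasted 40 h at 37 °C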); settings: SK-N-SH neuroblastoma cell viability qHTS
# Summary of the method: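 Cells seeded at 1500 per well and incubated 5 hr at 37 °C. Compound added, then 40 hr at 37 °C. CellTiter-Glo added, 20 min at room temperature, luminescence read.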
# [13] = Cell Viability - N2a (AID 540; active = well fitted curve in the direction sought with a large enough effect; an effect the other way counts as inactive or inconclusive;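 note: plate controls were DMSO alone for no effect and tamoxifen control for full effect; nearly all actives have a fitted effect of over 45% in size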); settings: N2a mouse neuroblastoma cell viability; series mostly up to 92.2 µM
# Summary of the method: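 Cytotoxicity was scored as loss of cellular ATP in N2a cells, a mouse neuroblastoma line. Compounds are applied in a qHTS concentration series for 40 hr at 37 °C.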
# [14] = Cell Viability - HUV-EC-C (AID 542; active = well fitted curve in the direction sought with a large enough effect; an effect the other way counts as inactive or inconclusive; note: % is set by controls: 0 for no effect and ±100 for the full control effect; nearly all actives have a fitted effect of over 35% in size); settings: HUV-EC-C endothelial cell viability, qHTS; series mostly up to 92.2 µM
# Summary of the method: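 Cells were seeded at 1000 per well and incubated 5 hr at 37 °C before compound addition. After 40 hr at 37 °C, CellTiter-Glo reagent was added for 20 min and luminescence read. AC50 values came from Hill-equation modelling.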
# [15] = Cell Viability - H-4-II-E (AID 543; active = well fitted curve in the direction sought with a large enough effect; an effect the other way counts as inactive or inconclusive; note: % is set by controls: 0 for no effect and ±100 for the full control effect; nearly all actives have a fitted effect of over 35% in size); settings: H-4-II-E rat hepatoma viability; series mostly up to 92.2 µM
# Summary of the method: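 Cells seeded at 1500 per well and rested 5 hr; compounds added; 40 hr incubation at 37 °C; CellTiter-Glo added, 20 min at room temperature; luminescence read. Hill-equation fits gave AC50.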
# [16] = Cell Viability - SH-SY5Y (AID 544; active = well fitted curve in the direction sought with a large enough effect; an effect the other way counts as inactive or inconclusive; note: nearly all actives have a fitted effect of over 55% in size; note: potency is the fitted concentration of half-maximal effect); settings: SH-SY5Y neuroblastoma cell viability; series mostly up to 92.2 µM
# Summary of the method: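 Cells were plated at 1500 per well and allowed 5 hr at 37 °C. Compounds were added across a concentration range and incubated 40 hr at 37 °C. CellTiter-Glo was added for 20 min at room temperature before luminescence reading.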
# [17] = Cell Viability - Renal Proximal Tubule (AID 545; active = well fitted curve in the direction sought with a large enough effect; an effect the other way counts as inactive or inconclusive; note: nearly all actives have a fitted effect of over 40% in size; note: potency is the fitted concentration of half-maximal effect;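 for activity change, negative = cytotoxicity: 0% = DMSO only and -100% = 100 µM tamoxifen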); settings: renal proximal tubule cells viability, primary cells of rat origin; activity change, negative = cytotoxicity: at 91.7 µM (top of the series)
# Summary of the method: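 Cytotoxicity is scored as a concentration-dependent drop in cellular ATP in primary rat renal proximal tubule cells exposed for 40 hr. AC50 derives from Hill modelling.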
# [18] = molecular target: Cytochrome P450 1A2 (Homo sapiens) (UniProt P05177); experiment: p450-cyp1a2 (AID 410; calls by dose curve; note: potency is the fitted concentration of half-maximal effect); settings: recombinant CYP1A2, luciferin-ME demethylation, luminescence; series mostly up to 57 µM
# Chain of Cytochrome P450 1A2 (Homo sapiens) (P05177 whole entry, looked up): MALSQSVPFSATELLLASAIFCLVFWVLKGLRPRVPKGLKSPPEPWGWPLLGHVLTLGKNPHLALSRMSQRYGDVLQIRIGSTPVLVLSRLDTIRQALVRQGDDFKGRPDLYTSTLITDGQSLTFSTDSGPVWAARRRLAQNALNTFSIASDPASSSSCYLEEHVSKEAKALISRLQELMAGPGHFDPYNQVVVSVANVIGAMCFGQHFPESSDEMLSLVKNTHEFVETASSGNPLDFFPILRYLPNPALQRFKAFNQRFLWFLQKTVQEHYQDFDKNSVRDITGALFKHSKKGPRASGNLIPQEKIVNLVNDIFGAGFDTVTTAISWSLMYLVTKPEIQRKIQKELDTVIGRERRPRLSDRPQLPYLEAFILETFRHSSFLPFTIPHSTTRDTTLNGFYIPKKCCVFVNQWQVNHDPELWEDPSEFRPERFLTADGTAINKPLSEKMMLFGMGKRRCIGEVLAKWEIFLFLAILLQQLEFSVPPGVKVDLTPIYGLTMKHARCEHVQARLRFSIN
# Summary of the method: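 O-Demethylation of luciferin 6' methyl ether by human CYP1A2 is monitored as luciferase luminescence. Substrate sits at Km (100uM); enzyme is 20nM. Values are scaled to 57 uM furafylline as maximal inhibition.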
# [19] = Cell Viability - NIH 3T3 (AID 541; active = well fitted curve in the direction sought with a large enough effect; an effect the other way counts as inactive or inconclusive; note: nearly all actives have a fitted effect of over 25% in size; note: potency is the fitted concentration of half-maximal effect;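 for activity change, negative = cytotoxicity: plate controls were DMSO alone for no effect and tamoxifen positive control for full effect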); settings: NIH 3T3 cell viability, qHTS; activity change, negative = cytotoxicity: at 92.2 µM (top of the series)
# Summary of the method: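 Cells seeded at 1000/well, rested 5 hr at 37 °C, then dosed and incubated 40 hr at 37 °C. CellTiter-Glo added, 20 min room temperature, luminescence read. AC50 by Hill fit.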
compound,measurement,setting,value
C[C@]12CCC(=O)C=C1CC[C@@H]1[C@@H]2C(=O)C[C@@]2(C)[C@H]1CC[C@]2(O)C(=O)CO,"activity change, negative = inhibition",[1]; at 17.2 µM (top of the series),7.64%
same,"activity change, negative = inhibition",[2]; at 17.2 µM (top of the series),-6.84%
same,outcome,[3],inactive
same,Potency,[4],0.818 µM (active)
CC(C)[N+](C)(CCOC(=O)C1c2ccccc2Oc2ccccc21)C(C)C,"activity change, negative = inhibition",[1]; at 17.2 µM (top of the series),12.1% and 5.76%
same,"activity change, negative = inhibition",[1]; at 38 µM (top of the series),3.91%
same,"activity change, negative = inhibition",[2]; at 17.2 µM (top of the series),-48.1% (active) and -94.6% (active)
same,"activity change, negative = inhibition",[2]; at 38 µM (top of the series),-63% (active)
same,outcome,[3],inactive
same,Potency,[4],> 46 µM and > 20.6 µM
same,Potency,[5],> 46 µM and > 20.6 µM
same,Potency,[6],inactive
CCn1nc(C(=O)O)c(=O)c2cc3c(cc21)OCO3,"activity change, negative = inhibition",[1]; at 17.2 µM (top of the series),-3.87% and 14.9%
same,"activity change, negative = inhibition",[1]; at 38 µM (top of the series),-2.22%
same,outcome,[3],inactive
same,Potency,[4],> 46 µM and > 20.6 µM
same,Potency,[5],> 46 µM and > 20.6 µM
same,Potency,[6],inactive
Cc1ccc(S(=O)(=O)NC(=O)NN2CCCCCC2)cc1,"activity change, negative = inhibition",[1]; at 17.2 µM (top of the series),-5.47% and 3%
same,"activity change, negative = inhibition",[1]; at 38 µM (top of the series),4.52%
same,"activity change, negative = inhibition",[2]; at 17.2 µM (top of the series),-5.82% and -2.02%
same,"activity change, negative = inhibition",[2]; at 38 µM (top of the series),-9.25%
same,outcome,[3],inactive
same,Potency,[4],> 46 µM and > 20.6 µM
same,Potency,[5],> 46 µM and > 20.6 µM
same,Potency,[6],inactive
C[C@]12C=CC(=O)C=C1CC[C@H]1[C@@H]3C[C@@H](O)[C@](O)(C(=O)CO)[C@@]3(C)C[C@H](O)[C@@]12F,"activity change, negative = inhibition",[1]; at 17.2 µM (top of the series),-5.22%
same,"activity change, negative = inhibition",[2]; at 17.2 µM (top of the series),16.1%
same,outcome,[3],inactive
same,Potency,[4],0.148 µM (active)
Cc1nc2c([nH]1)c(=O)n(C)c(=O)n2Cc1ccco1,"activity change, negative = inhibition",[1]; at 38 µM (top of the series),-6.02%
same,"activity change, negative = inhibition",[2]; at 38 µM (top of the series),-9.82%
same,outcome,[3],inactive
same,Potency,[4],> 46 µM
same,Potency,[5],> 46 µM
same,Potency,[6],inactive
Cc1nnc(SCC2=C(C(=O)O)N3C(=O)[C@@H](NC(=O)Cn4cnnn4)[C@H]3SC2)s1,"activity change, negative = inhibition",[1]; at 17.2 µM (top of the series),6.59%
same,"activity change, negative = inhibition",[2]; at 17.2 µM (top of the series),-25%
same,outcome,[3],inactive
CCc1cccc(N(C)C(N)=Nc2cccc3ccccc23)c1,"activity change, negative = inhibition",[2]; at 38 µM (top of the series),-9.54%
same,Potency,[4],> 46 µM
same,Potency,[5],> 46 µM
same,Potency,[6],inactive
CCCCOCCOCCOCc1cc2c(cc1CCC)OCO2,Potency,[7],> 92 µM
same,Potency,[8],> 92 µM
same,Potency,[9],> 92 µM
same,Potency,[10],> 92 µM
same,Potency,[11],> 92 µM
same,Potency,[12],> 92 µM
same,outcome,[13],inactive
same,Potency,[14],inactive
same,Potency,[15],inactive
same,Potency,[16],inactive
same,"activity change, negative = cytotoxicity",[17],-1.35%
CN(C)CCCN1c2ccccc2Sc2ccccc21,outcome,[3],inactive
same,Potency,[6],inactive
CC1=C(C)C(=O)C(CCCCC#CCCCC#CCO)=C(C)C1=O,Potency,[18],0.501 µM (active)
same,outcome,[3],inactive
same,Potency,[4],> 46 µM and > 20.6 µM
same,Potency,[5],> 46 µM
N[C@@H](COP(=O)(O)O)C(=O)O,Potency,[4],> 46 µM
same,Potency,[5],> 46 µM
same,Potency,[6],inactive
COCCCC/C(=N\OCCN)c1ccc(C(F)(F)F)cc1,"activity change, negative = inhibition",[1]; at 17.2 µM (top of the series),14.9%
same,outcome,[3],inactive
same,Potency,[4],> 20.6 µM
CCN1CCC[C@H]1CNC(=O)c1c(O)c(Cl)cc(Cl)c1OC,Potency,[6],inactive
CSc1ccc(C(=O)c2[nH]c(=O)[nH]c2C)cc1,"activity change, negative = inhibition",[1]; at 38 µM (top of the series),-4.8%
same,outcome,[3],inactive
same,Potency,[6],inactive
COc1ccc(CCN(C)CCCC(C#N)(c2cc(OC)c(OC)c(OC)c2)C(C)C)cc1OC (centres undefined),"activity change, negative = inhibition",[1]; at 17.2 µM (top of the series),-6.26%
same,outcome,[3],inactive
same,Potency,[4],> 20.6 µM
CN(C)CCCN1c2ccccc2Sc2ccc(C(F)(F)F)cc21,Potency,[18],1.58 µM (active) and 794 nM (active)
same,outcome,[3],inactive
same,Potency,[4],> 46 µM and > 20.6 µM
same,Potency,[5],> 46 µM and > 20.6 µM
same,Potency,[6],inactive
CCCCCCCC/C=C\CCCCCCCC(=O)NCc1ccc(O)c(OC)c1,Potency,[18],20 µM (active)
same,Potency,[5],> 46 µM
CN1CCN(C2=Nc3ccccc3Oc3ccc(Cl)cc32)CC1,Potency,[18],3.16 µM (active)
same,"activity change, negative = inhibition",[2]; at 17.2 µM (top of the series),-75.6% (active)
same,outcome,[3],inactive
same,Potency,[4],> 46 µM and > 20.6 µM
same,Potency,[5],> 46 µM and > 20.6 µM
same,Potency,[6],inactive
NC(=Nc1ccccc1)Nc1ccccc1,Potency,[7],> 92 µM
same,Potency,[8],> 92 µM
same,Potency,[9],> 92 µM
same,Potency,[10],> 92 µM
same,Potency,[11],> 92 µM
same,Potency,[12],> 92 µM
same,Potency,[6],inactive
same,outcome,[13],inactive
same,"activity change, negative = cytotoxicity",[19],-3.31%
same,Potency,[14],inactive
same,Potency,[15],inactive
same,Potency,[16],inactive
same,"activity change, negative = cytotoxicity",[17],-3.07%
Nc1ncn([C@@H]2O[C@H](CO)[C@@H](O)[C@H]2O)c(=O)n1,Potency,[7],> 92 µM
same,Potency,[8],1.01 µM (active)
same,Potency,[9],6.9 µM (active)
same,Potency,[10],> 92 µM
same,Potency,[12],16.6 µM (active)
same,Potency,[6],inactive
same,Potency,[19],5.01 µM (active)
same,Potency,[14],inactive
same,Potency,[16],6.31 µM (active)
same,Potency,[17],15.8 µM (active)
